About 83,000 compounds went through this panel and 20% of them were active in at least one assay; those are over-represented in the sample as a whole.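 Cell lines were cultured in 96-well plates, exposed to a single compound concentration, and assessed for percent growth 48 hours later.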 Values without a mark were called inactive. The source made the active and inactive calls. Rule for the calls: active = growth percent below 10; inactive = the rest.
Legend:
Assay in all cases: NCI-60 one-dose screen, 48 h (100 = growth as untreated, 0 = no growth, -100 = all killed)
[1] = system: SR leukemia; details: 10 µM unless noted
[2] = system: RPMI-8226 leukemia; details: 10 µM unless noted
[3] = system: OVCAR-5 ovarian; details: 10 µM unless noted
[4] = system: OVCAR-4 ovarian; details: 10 µM unless noted
[5] = system: SK-OV-3 ovarian; details: 10 µM unless noted
[6] = system: IGROV1 ovarian; details: 10 µM unless noted
[7] = system: OVCAR-3 ovarian; details: 10 µM unless noted
[8] = system: HS 578T breast; details: 10 µM
[9] = system: NCI/ADR-RES ovarian; details: 10 µM unless noted
[10] = system: T-47D breast; details: 10 µM unless noted
[11] = system: BT-549 breast; details: 10 µM unless noted
[12] = system: MDA-MB-435 melanoma; details: 10 µM unless noted
[13] = system: SW-620 colon; details: 10 µM unless noted
[14] = system: MCF7 breast; details: 10 µM unless noted
[15] = system: HCT-116 colon; details: 10 µM unless noted
[16] = system: HCC-2998 colon; details: 10 µM
[17] = system: KM12 colon; details: 10 µM unless noted
[18] = system: OVCAR-8 ovarian; details: 10 µM unless noted

SMILES | growth [1] | growth [2] | growth [3] | growth [4] | growth [5] | growth [6] | growth [7] | growth [8] | growth [9] | growth [10] | growth [11] | growth [12] | growth [13] | growth [14] | growth [15] | growth [16] | growth [17] | growth [18]
COc1cnc2c(c1)C(=O)c1c-2n(CCCn2ccnc2)c(=O)c2cc(Cl)ccc12 | -10.3% (active) | -15.3% (active) | 26.6% | 40.4% | -28% (active) | 35.2% | -8.34% (active) | 75.1% | 4.79% (active) | -1.88% (active) | 13.2% | 11% | 20.1% | 7.47% (active) | -20.7% (active) | 31.6% | 9.84% (active) | 
CCc1nc2cc(F)c(/C=C/C(=O)NO)cc2c(=O)n1CCc1ccccc1 | 15.1% | 11% | 23.6% | 15.4% | 1.17% (active) | 32.2% | 7.99% (active) | 43.3% | 2.43% (active) | 2.26% (active) | 28.8% | 23.8% | 9.97% (active) | 12.3% | 5.01% (active) | 37.3% | 25.6% | 
Cc1cn(-c2cc(NC(=O)c3ccc(C)c(Nc4nccc(-c5cccnc5)n4)c3)cc(C(F)(F)F)c2)cn1 | 8.24% (active) | 37.9% | 57% | 51.8% | 119% | -44.4% (active) | 92.6% |  | 31.6% | 45.6% | 24.2% | -11.9% (active) | 60% | 12.8% | 42.6% | 63.8% | 30% | 
CO[C@H]1C[C@@H]2CC[C@@H](C)[C@@](O)(O2)C(=O)C(=O)N2CCCC[C@H]2C(=O)O[C@H]([C@H](C)C[C@@H]2CC[C@@H](OP(C)(C)=O)[C@H](OC)C2)CC(=O)[C@H](C)/C=C(\C)[C@@H](O)[C@@H](OC)C(=O)[C@H](C)C[C@H](C)\C=C/C=C/C=C/1C | 13.1% | 34.8% | 60.7% | 28.6% | 12.2% |  | 59.7% |  | 51.4% | 11.5% | 39.7% | 56.7% | 60.1% | 30.5% | 65.1% | 56.4% | 59.6% | 34.3%

Source: PubChem BioAssay (NCI)
